PubChem BioAssay (NCATS)
Inconclusive results are not listed. The source made the active and inactive calls. Calls come from the whole dose curve; as a rule, active = well fitted cell-killing curve with a large enough effect; inconclusive = small, poorly fitted or top-dose-only effect, or effect the other way; inactive = no such curve, though single readings can be large or run the other way.

experiment: Quantitative High-Throughput drug screen in 47 multiple myeloma cell lines against the NCATS MIPE library collection: KMS11_JCRBsus cell viability assay (AID 1919873); conditions: KMS11 myeloma viability, CellTiter-Glo ATP luminescence, 48 h; series mostly up to 45.8 µM; viability (% of control): at the top concentration; note: nearly all actives have a fitted effect of over 50% in size
In short: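 Myeloma cells (500/well) treated with MIPE 4.0 compounds for 48 h at 37 °C, 5% CO2. Viability read as ATP via CellTiter-Glo luminescence after 5 min at RT; DMSO-only wells = 100%, media-only = 0% viability.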
Potency is the fitted concentration of half-maximal effect.

Q: For `CC(=O)N1CCN(c2ccc(OC[C@H]3CO[C@](Cn4ccnc4)(c4ccc(Cl)cc4Cl)O3)cc2)CC1`, which Potency is on record?
A: 18.7 µM (active)

Q: For `C[C@@H](c1ncncc1F)[C@](O)(Cn1cncn1)c1ccc(F)cc1F`, which “viability (% of control)” value is on record?
A: 91.1% (inactive)

Q: Which Potency does the source give for `CCCCc1ccc2nc(NC(=O)OC)[nH]c2c1` here?
A: 0.0033 µM (active)

Q: With `CC(C)(S)[C@@H](N)C(=O)O` as the compound, how does the “viability (% of control)” value read?
A: 124% (inactive)

Q: Which “viability (% of control)” value does the source give for `CN(c1nccc(=O)[nH]1)C1CCN(c2nc3ccccc3n2Cc2ccc(F)cc2)CC1` here?
A: 134% (inactive)

Q: For `CN(C)C(=O)[C@H](O)[C@H](Cc1ccccc1)NC(=O)c1cc2cc(Cl)ccc2[nH]1`, which Potency is on record?
A: 16.6 µM (active)

Q: For `CCCc1cc(=O)[nH]c(=S)[nH]1`, which “viability (% of control)” value is on record?
A: 117% (inactive)

Q: For `COC1=C(OC)C(=O)C(CCCCCCCCCCO)=C(C)C1=O`, which Potency is on record?
A: 14.8 µM (active)

Q: Which “viability (% of control)” value does the source give for `CCC(C)(Oc1ccc(C2(c3ccc(OC(C)(CC)C(=O)O)cc3)CCCCC2)cc1)C(=O)O` (centres undefined) here?
A: 103% (inactive)

Q: Which Potency does the source give for `CCCS(=O)c1ccc2nc(NC(=O)OC)[nH]c2c1` (centres undefined) here?
A: 18.7 µM (active)

Q: For `CN(C)C(=O)COC(=O)Cc1ccc(OC(=O)c2ccc(N=C(N)N)cc2)cc1`, which “viability (% of control)” value is on record?
A: 101% (inactive)

Q: Which “viability (% of control)” value does the source give for `CCOC(=O)c1c(C)n(C)c2ccc(O)cc12` here?
A: 101% (inactive)

Q: Which “viability (% of control)” value does the source give for `COc1cc(OC)c(C(=O)CCCN2CCCC2)c(OC)c1` here?
A: 95.2% (inactive)

Q: For `C[Se]CCC(N)C(=O)O` (centres undefined), which “viability (% of control)” value is on record?
A: 91.9% [at 92.2 µM] (inactive)
